# In PubChem BioAssay (NCI):
# About 83,000 compounds went through this panel and 20% of them were active in at least one assay; those are over-represented in the sample as a whole.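 Growth was measured after 48 h exposure to one concentration of compound in 96-well plates. Values under 10 count as active.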 Unmarked numbers belong to inactive results. Calls of active or inactive are those of the source.
# Key:
# Experiment in all cases: NCI-60 one-dose screen, 48 h (100 = growth as untreated, 0 = no growth, -100 = all killed)
# Conditions in all cases: 10 µM
# NCI-H23 lung = test system: NCI-H23 lung
# NCI-H226 lung = test system: NCI-H226 lung
# HOP-62 NSCLC = test system: HOP-62 NSCLC
# NCI-H460 lung = test system: NCI-H460 lung
# HOP-92 NSCLC = test system: HOP-92 NSCLC
# NCI-H522 lung = test system: NCI-H522 lung
# A549/ATCC NSCLC = test system: A549/ATCC NSCLC
# 786-0 renal = test system: 786-0 renal
# COLO 205 colon = test system: COLO 205 colon
# DU-145 prostate = test system: DU-145 prostate
# K-562 leukemia = test system: K-562 leukemia
# MALME-3M melanoma = test system: MALME-3M melanoma
# MDA-MB-231 breast = test system: MDA-MB-231 breast
# RXF 393 renal = test system: RXF 393 renal
# SF-268 CNS = test system: SF-268 CNS
# SF-295 CNS = test system: SF-295 CNS
# SF-539 CNS = test system: SF-539 CNS
# UACC-257 melanoma = test system: UACC-257 melanoma
# M14 melanoma = test system: M14 melanoma
Compound,growth (NCI-H23 lung) [%],growth (NCI-H226 lung) [%],growth (HOP-62 NSCLC) [%],growth (NCI-H460 lung) [%],growth (HOP-92 NSCLC) [%],growth (NCI-H522 lung),growth (A549/ATCC NSCLC) [%],growth (786-0 renal) [%],growth (COLO 205 colon),growth (DU-145 prostate) [%],growth (K-562 leukemia),growth (MALME-3M melanoma) [%],growth (MDA-MB-231 breast) [%],growth (RXF 393 renal),growth (SF-268 CNS) [%],growth (SF-295 CNS) [%],growth (SF-539 CNS),growth (UACC-257 melanoma) [%],growth (M14 melanoma) [%]
O=C1CSC(=S)N1/N=C/c1ccc(Cl)s1,90.3,106,95.4,107,110,96.2%,103,102,107%,109,105%,103,99.4,108%,91.9,100,95.1%,110,107
COc1ccc(/C=C2\CCCC3=C2NC(N)=NC3c2ccc(OC)cc2)cc1 (centres undefined),94.1,77.3,110,99.2,68.6,77.3%,89.4,106,112%,109,107%,99.6,96.9,99.3%,109,104,107%,91.2,106
CCOC(=O)CC(S(=O)(=O)c1ccccc1)S(=O)(=O)c1ccccc1,98.3,95.7,109,103,89.7,-11.9% (active),95.3,115,-87.1% (active),111,78.7%,39.8,109,57.5%,101,108,104%,89.6,115
O=C(CCn1cnc2c(cc(-c3ccccc3)n2-c2ccccc2)c1=O)Nc1ccc(F)cc1,76.1,106,13,80.4,34.2,55%,70.9,62.7,103%,85.9,67.3%,51.4,68.7,1.78% (active),70,77.8,76.2%,86.2,73.4
COc1cc(C(=O)n2nc(-c3cc(OC)c(OC)c(OC)c3)nc2N)cc(OC)c1OC,92.9,98.7,85.8,103,82,82.1%,98.5,96.6,99.4%,101,77.8%,103,108,114%,93.4,92.7,96.6%,101,89.9
CCn1c(SC/C(=N/O)c2ccccc2)nnc1-c1ccccc1,103,108,111,102,62.5,112%,101,105,115%,107,86%,98.6,94.6,117%,108,109,93.7%,104,109
CC(C)(C)OC(=O)CN1CCc2c(sc3ncnc(N/N=C/c4cccc5ccccc45)c23)C1,40.6,53.1,45.5,20.9,54.9,32.8%,43.7,44.1,18.4%,66.4,6.22% (active),72.2,39.9,55.9%,60.2,51.5,24.3%,38.8,42.7
O=C(Nc1ccc(NS(=O)(=O)c2ccc(F)cc2)cc1)C12CC3CC(CC(C3)C1)C2,94.9,92,104,101,106,86.4%,86.6,103,101%,103,74.7%,87.1,96.2,105%,97.4,91.2,106%,91.6,96.6
Cc1ccc(S(=O)(=O)N/N=C2\CCCc3ccccc32)cc1,87.1,90.9,108,96.7,99.5,103%,101,116,115%,114,97.2%,105,108,103%,102,104,108%,93.8,118
O=S(=O)(O)c1cccc(Nc2ccc3ccccc3c2)c1,92,86.5,84.4,101,74.8,87.9%,94.1,104,97.8%,109,98.7%,88.1,90.1,107%,95.8,104,102%,89.7,92.7
N#CC1=C(N)Oc2cc(N)ccc2C1c1cccnc1 (centres undefined),92.1,101,92.7,97.5,111,75%,100,90.7,113%,104,83.3%,98.6,101,108%,93.4,99.7,96.1%,109,87.3
S=c1cnc2ccccc2[nH]1,98.4,107,93.3,96.3,79.4,95.5%,93.5,98.9,95%,103,99.8%,84.6,111,114%,95.7,103,-10.4% (active),99.1,89
CCN(CC)CC(=O)N(CC)c1ccc(C)c(Cl)c1,103,99.8,91,104,90.1,83.8%,86.3,98.4,101%,103,108%,96.2,113,105%,92.9,101,108%,88.7,100
CC(C)CCN(CCC(C)C)CC(=O)Nc1ccc(S(=O)(=O)c2ccc(NC(=O)CN(CCC(C)C)CCC(C)C)cc2)cc1,46.3,76.7,67.5,48.2,75,-64.6% (active),53.7,18,29.6%,54,3.86% (active),19.4,31,24.9%,34.5,90.1,21.4%,56.2,31.6
COc1ccc(C(=O)N/N=C/c2cc(C(F)(F)F)ccc2Cl)cc1,81.3,82.3,107,99.8,90.2,82.1%,97.4,104,104%,105,95.4%,111,89.4,74.9%,112,78.2,104%,105,104
S=C(NCc1ccccc1)NCc1ccccc1,95,97.8,94.2,103,99.3,82.4%,86.1,96.6,107%,107,98.7%,95.3,100,101%,95.8,95.8,101%,81.9,101
